From PubChem BioAssay (NCI)
This is part of a sample that, as a whole, favours compounds with a hit. Of some 83,000 tested, about 20% had one in any assay.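 Interpretation: 100, growth as untreated; towards 0, rising growth inhibition; 0, no net growth; 0 to -100, cell death. Compounds scoring below 10 were considered active.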 Values without a mark were called inactive. Active and inactive are the calls of the source.

Experiments:
Assay in all cases: NCI-60 one-dose screen, 48 h (100 = growth as untreated, 0 = no growth, -100 = all killed)
Settings in all cases: 10 µM unless noted
SR leukemia = system: SR leukemia
RPMI-8226 leukemia = system: RPMI-8226 leukemia
OVCAR-8 ovarian = system: OVCAR-8 ovarian
OVCAR-5 ovarian = system: OVCAR-5 ovarian
OVCAR-4 ovarian = system: OVCAR-4 ovarian
SK-OV-3 ovarian = system: SK-OV-3 ovarian
IGROV1 ovarian = system: IGROV1 ovarian
HS 578T breast = system: HS 578T breast
NCI/ADR-RES ovarian = system: NCI/ADR-RES ovarian

SMILES | growth (SR leukemia) [%] | growth (RPMI-8226 leukemia) [%] | growth (OVCAR-8 ovarian) [%] | growth (OVCAR-5 ovarian) [%] | growth (OVCAR-4 ovarian) [%] | growth (SK-OV-3 ovarian) [%] | growth (IGROV1 ovarian) | growth (HS 578T breast) | growth (NCI/ADR-RES ovarian) [%]
CCCCSC1=C(Cl)CN(c2ccc(Cl)cc2)C1=O | 34.3 | 31.7 | 99.1 | 104 | 104 | 110 | 109% | 107% | 103
O=C1/C(=C/c2cc(F)cc(F)c2)Cc2cc3c(cc21)OCO3 | 18.4 | 52.3 | 42.5 | 65.3 | 61.9 | 35.6 | 36.9% | 46.9% | 19.4
CCOC(=O)C(=O)Nc1ccc2c(ccn2C(=O)c2cccc(F)c2)c1 | 96.3 | 101 | 93.1 | 92.4 | 101 | 103 | 103% | 94.4% | 100
CN1CCN(c2ccc(C(=O)/C=C/c3cc(F)cc(C(F)(F)F)c3)cc2)CC1 | 17.5 | 11.2 | 65.2 | 115 | 71.8 | 109 | 77.9% | 100% | 59
O=C(CCCCCC/C=C\c1csc(Br)n1)NO | 50.6 | 53.9 | 76 | 80.1 | 87.5 | 95.1 | 81.9% | 87.1% | 64.6
O=C(CCl)Nc1ccc(NC(=O)c2cc(Cl)ccc2O)c(Cl)c1 | 21.3 | 49.8 | 48.6 | 121 | 83 | 90.9 | -45.3% (active) | 86.9% | 56.7
O=C(CCCCCCN1CC(=O)N2[C@@H](C3CC3)c3[nH]c4ccccc4c3C[C@H]2C1=O)NO | 36.5 | 56.2 | 37.5 | 71.8 | 97.6 | 102 | 89.2% | 62% | 75.7
COc1ccc(C2C(C#N)=C(/N=C/c3ccc(Cl)cc3)Oc3c2sc2c(C)cccc32)cc1 (stereo not given) | 16.5 | 22.6 | 23.4 | 34.9 | 76.5 | 42.8 | 23.6% | -4.66% (active) | 11.2
O=[N+]([O-])c1ccc(NC(=S)NNC(=S)Nc2ccc(F)cc2)cc1 | 91 | 85.6 | 91.7 | 89.9 |  | 116 | 83.5% | 102% | 84.2
